In publication PMC4336329 (PLoS ONE, 2015):
Screen size: about 310,000 compounds; about 14,000 (4.5%) showed an effect of 50% or more. The effect is printed as a negative number. Many of the other results were omitted from the sample, so strong results are more common in it than they were.

These molecules were tested against human ether-à-go-go-related gene (hERG) potassium channel (human, UniProt Q12809) (assay: primary screen, population patch clamp on CHO cells stably expressing hERG; higher = less effect of the substance).
Sequence of human ether-à-go-go-related gene (hERG) potassium channel (Q12809 whole entry, looked up): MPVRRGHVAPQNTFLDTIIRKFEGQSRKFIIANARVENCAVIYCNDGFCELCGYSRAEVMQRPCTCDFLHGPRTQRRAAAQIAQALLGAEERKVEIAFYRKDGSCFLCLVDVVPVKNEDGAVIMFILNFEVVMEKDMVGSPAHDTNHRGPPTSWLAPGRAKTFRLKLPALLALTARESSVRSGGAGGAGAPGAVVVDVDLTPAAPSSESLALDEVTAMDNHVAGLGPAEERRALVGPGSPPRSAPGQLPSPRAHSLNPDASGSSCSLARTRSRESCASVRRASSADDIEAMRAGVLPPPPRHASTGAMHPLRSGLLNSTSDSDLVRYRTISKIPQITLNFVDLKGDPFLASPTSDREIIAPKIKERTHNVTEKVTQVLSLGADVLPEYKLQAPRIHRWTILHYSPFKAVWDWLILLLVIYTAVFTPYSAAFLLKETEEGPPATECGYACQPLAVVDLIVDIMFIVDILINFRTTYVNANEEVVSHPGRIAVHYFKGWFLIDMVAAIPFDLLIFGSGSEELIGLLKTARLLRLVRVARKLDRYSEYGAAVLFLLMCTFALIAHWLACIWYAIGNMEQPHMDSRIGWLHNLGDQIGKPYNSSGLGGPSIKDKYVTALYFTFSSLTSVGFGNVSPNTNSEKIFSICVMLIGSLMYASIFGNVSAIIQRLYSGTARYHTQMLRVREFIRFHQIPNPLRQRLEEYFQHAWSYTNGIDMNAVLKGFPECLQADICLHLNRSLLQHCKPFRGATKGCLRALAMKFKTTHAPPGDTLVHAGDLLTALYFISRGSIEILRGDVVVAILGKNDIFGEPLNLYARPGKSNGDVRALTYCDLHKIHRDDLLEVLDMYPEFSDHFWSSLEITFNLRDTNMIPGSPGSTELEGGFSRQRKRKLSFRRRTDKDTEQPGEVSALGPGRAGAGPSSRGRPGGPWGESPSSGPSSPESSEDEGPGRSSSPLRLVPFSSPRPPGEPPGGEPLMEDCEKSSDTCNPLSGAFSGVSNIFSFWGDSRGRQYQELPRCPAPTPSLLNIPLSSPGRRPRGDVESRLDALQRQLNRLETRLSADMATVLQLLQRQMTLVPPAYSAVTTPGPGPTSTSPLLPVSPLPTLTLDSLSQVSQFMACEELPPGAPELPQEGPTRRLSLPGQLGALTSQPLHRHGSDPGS
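Also: peak tail current of the secondary pulse compared with the same well before compound.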

Structure (SMILES)	hERG current change (%, negative = inhibition) at 10uM [%]
CC(=O)c1c(C)oc2ccc(N(C(C)=O)S(=O)(=O)c3cccc([N+](=O)[O-])c3)cc12	8.76
Cc1ccc2c(C)nc(Nc3ncc4c(n3)CCCC4=O)nc2c1	-12.4
CC(=O)N1N=C2/C(=C/c3ccccc3)CCCC2C1c1ccccc1 (stereo not drawn)	-10.5
Cc1nnc(SC(C)C(=O)Nc2ccc(Cl)cn2)n1Cc1ccccc1 (stereo not drawn)	-17.3
O=C(NCCc1nc2ccccc2[nH]1)/C(=C/c1ccco1)NC(=O)c1ccc(Br)cc1	-69.9
Cn1c(SCC(=O)c2ccccc2)nnc1-c1ccco1	-39.5
CCCCn1nc(C(=O)NCc2ccccc2CN2CCCC2)c2ccccc2c1=O	-64.6
Cc1ccccc1C1c2[nH]c3ccccc3c2C[C@H]2C(=O)N(c3ccccc3C(=O)NCCCN3CCOCC3)C(=O)N12 (stereo partly drawn)	-21.3
CC(C)C(NC(=O)c1ccccc1)C(=O)OCC(=O)N1CCN(c2ccccc2)CC1 (stereo not drawn)	-2.47
CCOC(=O)/C=C/C(=O)OCc1csc(CC(=O)Nc2ccccc2C)n1	-1.99
O=C(CN1CCC(C(=O)c2cccc(Cl)c2)CC1)Nc1ccc(C(=O)O)cc1	16
O=C1NC(=O)C(CCc2ccncc2)(CCc2ccncc2)C(=O)N1C1CCCCC1	-75.3
C=CCN(CC=C)C(=O)C(=O)c1cc(C)n(-c2ccc([N+](=O)[O-])cc2)c1C	-63.4
O=C(c1ccco1)N1CCC(c2nc(-c3ccc(F)cc3)no2)CC1	-41.8
S=C1NCCc2ccccc2C1c1ccccc1 (stereo not drawn)	-14.5
O=C(Nc1cccnc1)c1cc(F)c(F)cc1Cl	19.7
O=C(Nc1ccc(S(=O)(=O)Nc2ncccn2)cc1)c1ccccc1NS(=O)(=O)c1ccc(F)cc1	9.91
OCCOCCn1c(C2CCCN2c2nc(-c3ccc(F)cc3)cs2)nc2cc(Cl)c(Cl)cc21 (stereo not drawn)	-28.7
O=[N+]([O-])c1cc(/C=N/O)ccc1Sc1ccccc1	13.7
COc1ccc(S(=O)(=O)NNC(=O)c2csc(-n3nc(C)cc3C(F)(F)F)n2)cc1	19.9
CS(=O)(=O)N(CC(=O)N1CCN(Cc2ccccc2)CC1)c1ccc2c(c1)OCCO2	-5.94
COc1ccccc1CCNC(=O)C1CCN(C(=O)/C=C/c2ccccc2)CC1	-13.8
COc1ccc(OC)c(NC(=O)c2ccc(CN3CCc4ccccc4C3)cc2)c1	3.78
Cc1ccc(NC(=S)N2CCCC2)cc1Cl	11.5
O=C(Nc1ccc(-n2cnnn2)cc1)C1CCC1	11.3
CCCC(=O)Nc1ccc(C)c(O)c1	4.76
CC(C(=O)N1CCOCC1)c1ccc([N+](=O)[O-])cc1 (stereo not drawn)	9.94

Structure (SMILES)	hERG current change (%, negative = inhibition) at 10uM [%]
CN(Cc1ccccc1)C(=O)CCC1CCN(C(=O)c2ccccc2C(F)(F)F)CC1	8.38
Cc1cc(C(=O)OCC(=O)Nc2cccc(F)c2)c(C)n1C1CC1	-2.59
CC(NC(=O)NC1CCCCC1)c1ccccc1 (stereo not drawn)	-3.12
O=C(c1cccc(Cl)c1)N1CCC(=O)N(C(COCc2ccccc2)Cc2ccccc2)CC1 (stereo not drawn)	-51.9
COc1ccc(N2CCN(C(=O)c3cccnc3)CC2)c([N+](=O)[O-])c1	-70.8
Cc1ccc(OCc2ccc(C(=O)Nc3ccc(S(N)(=O)=O)cc3)o2)cc1	12.4
CC1(C)C(=O)Nc2ccccc2N1C(=O)COc1ncnc2c(Cl)cc(Cl)cc12	-9.51
OCCC1CN(Cc2cc(F)ccc2-n2cccn2)CCN1C1CCCC1 (stereo not drawn)	-29
Cc1cccn2c(=O)c3cc(C#N)c(=NC(=O)c4cccs4)n(CCCOC(C)C)c3nc12	-80.7
C=CC[C@]12C[C@@H](OC)C(=O)C=C1O[C@@H](c1ccc(OC)c(OC)c1)[C@H]2C	14.5
COc1ccc(-n2c(C)c(C)c3c(NCCN(C)C)ncnc32)cc1	-32.4
COC(=O)C1=C(C(=O)OC)C(c2ccccc2O)c2sc(=O)[nH]c2S1 (stereo not drawn)	-55.9
COc1ccc(CN2C(=O)C(C)S/C2=N/N=C/c2ccco2)cc1 (stereo not drawn)	6.37
CN(C)c1nc(OCC(=O)NC(C)(C)C)nc(N(C)C)n1	8.21
CCC(CC)C(=O)Nc1ccncc1	23.9
Cc1ccc2c(CC(=O)Nc3c(C)n(C)n(-c4ccccc4)c3=O)coc2c1	-7.21
O=C(Nc1cccc(NC(=O)c2ccc(Br)cc2)c1)c1ccccc1	18
COc1ccccc1C(CC(=O)Nc1ccc(C)c(C)c1)c1ccc(OC(C)C)cc1 (stereo not drawn)	10.2
CCN(C(=O)COC(=O)Cc1c[nH]c2ccccc12)c1c(N)n(Cc2ccccc2)c(=O)[nH]c1=O	16.3
COc1ccc2c(c1)C(c1cccs1)=NNC(c1cccnc1)=N2	10.4
Cc1ccn2c(-c3csc(NCc4ccco4)n3)c(C)nc2c1	-64.9
CCOP(=O)(OCC)C(NC(=O)Nc1cccc(Cl)c1)c1ccccc1 (stereo not drawn)	5.75
CCCC(CCC(=O)Nc1ccn(-c2ccccc2)n1)C(=O)O (stereo not drawn)	4.5
O=C1NC(=O)C(CCc2ccncc2)(Cc2ccc3c(c2)OCO3)C(=O)N1CCc1ccccc1 (stereo not drawn)	-32.5
O=C(CN1CCN(Cc2ccccc2)CC1)Nc1ccc(-n2cnnn2)cc1	-48
Cc1csc(NC(=O)c2c(-c3c(F)cccc3Cl)noc2C)n1	-10.9
CN(C)[C@@H]1CCC[C@H]1OC(=O)C(c1ccccc1)c1ccccc1	-65.2
